Results taken from PubChem BioAssay AID1159580 (chemical genetic matrix, 2015).
The campaign covered roughly 5,500 compounds. About 2,000 (36%) were called active. Inconclusive results (about 18%) are left out. Cut-off read from the data, not from the text of the source: active = normalized growth mostly below about 0.91 (no sharp cut-off); inconclusive = no clear call, values can overlap the other calls; inactive = mostly above about 0.92. This is one part of the list.

Assay: chemical genetic growth profiling, strain panel (AID 1159580);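 note: tested at 20 µM; growth read once vehicle control cultures reached saturation at 30 °C; 1 = growth at the plate median or of vehicle wells; lower values mean less growth of the strain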
Conditions: S. cerevisiae deletion strains, growth OD

Measured: normalized growth

CC(=O)NNC(=O)N1Cc2ccccc2Oc2ccc(Cl)cc21
inactive: locus YAL013W, strain DEP1, stronger effect = lower value 1.04 | locus YAL040C, strain CLN3, stronger effect = lower value 1 | locus YCL061C, strain MRC1 (second series), stronger effect = lower value 1.02 | locus YDR150W, strain NUM1, stronger effect = lower value 1.02 | locus YDR363W, strain ESC2, stronger effect = lower value 1.03 | locus YER002W, strain NOP16, stronger effect = lower value 1 | locus YMR307W, strain GAS1, stronger effect = lower value 0.997 | locus YNL153C, strain GIM3, stronger effect = lower value 1.02 | locus YNL175C, strain NOP13, stronger effect = lower value 0.989 | locus YNL197C, strain WHI3, stronger effect = lower value 1.01 | locus YNL224C, strain SQS1, stronger effect = lower value 0.984 | locus YNL322C, strain KRE1, stronger effect = lower value 1.03 | locus YOR083W, strain WHI5 (second series), stronger effect = lower value 1.01 | locus YPL055C, strain LGE1, stronger effect = lower value 1.04 | locus YPL241C, strain CIN2, stronger effect = lower value 1
